This is part of a sample that, as a whole, favours compounds with a hit. Of some 83,000 tested, about 20% had one in any assay.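 A percent growth of 40 corresponds to 60% growth inhibition; 0 means no net growth; -100 means all cells died. Active threshold: below 10.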 Values without a mark were called inactive. Activity calls are given as the source filed them.
Tests used:
Experiment in all cases: NCI-60 one-dose screen, 48 h (100 = growth as untreated, 0 = no growth, -100 = all killed)
Details in all cases: 10 µM unless noted
DU-145 prostate = tested on: DU-145 prostate
K-562 leukemia = tested on: K-562 leukemia
MALME-3M melanoma = tested on: MALME-3M melanoma
MDA-MB-231 breast = tested on: MDA-MB-231 breast
RXF 393 renal = tested on: RXF 393 renal
SF-268 CNS = tested on: SF-268 CNS
SF-295 CNS = tested on: SF-295 CNS
SF-539 CNS = tested on: SF-539 CNS
UACC-257 melanoma = tested on: UACC-257 melanoma
M14 melanoma = tested on: M14 melanoma
HCT-15 colon = tested on: HCT-15 colon
HT29 colon = tested on: HT29 colon
SNB-75 CNS = tested on: SNB-75 CNS
SNB-19 CNS = tested on: SNB-19 CNS
U251 CNS = tested on: U251 CNS
PC-3 prostate = tested on: PC-3 prostate
SK-MEL-5 melanoma = tested on: SK-MEL-5 melanoma
UACC-62 melanoma = tested on: UACC-62 melanoma
LOX IMVI melanoma = tested on: LOX IMVI melanoma
SK-MEL-28 melanoma = tested on: SK-MEL-28 melanoma

Row | Structure (SMILES) | growth (DU-145 prostate) | growth (K-562 leukemia) | growth (MALME-3M melanoma) | growth (MDA-MB-231 breast) | growth (RXF 393 renal) | growth (SF-268 CNS) | growth (SF-295 CNS) | growth (SF-539 CNS) | growth (UACC-257 melanoma) | growth (M14 melanoma) | growth (HCT-15 colon) | growth (HT29 colon) | growth (SNB-75 CNS) | growth (SNB-19 CNS) | growth (U251 CNS) | growth (PC-3 prostate) | growth (SK-MEL-5 melanoma) | growth (UACC-62 melanoma) | growth (LOX IMVI melanoma) | growth (SK-MEL-28 melanoma)
1 | NC(N)=N/N=C/CO | 101% | 99.2% | 111% | 111% | 109% | 105% | 103% | 97.5% | 95.9% | 99% | 106% | 98.4% | 89.9% | 111% | 105% | 91.2% | 102% | 113% | 93.1% | 106%
2 | Oc1[nH]c2ccccc2c1/C=c1/cc2c(c(-c3ccc(F)cc3)n1)=Nc1ccccc1-2 | 9.34% (active) | 2.88% (active) | -54.5% (active) | -4.54% (active) | -57.1% (active) | 15.4% | -19.1% (active) | -65.6% (active) | 20.9% | -36.8% (active) | -18.1% (active) | -41.7% (active) | -2.31% (active) | 25.2% | -57.8% (active) | -14.8% (active) | -38.9% (active) | -56% (active) | -58.1% (active) | -47.3% (active)
3 | Cc1cc(-c2ccc(N(C)C)cc2)c2sc(=O)[nH]c2n1 | 98.8% | 24.5% | 71.1% | 71.4% | 51.2% | 69.5% | 48.6% | 52.9% | 81.4% | 44.5% | 29.4% | 70% | 53.2% | 55.7% | 50.2% | 80.8% | 33.3% | 42.5% | 51.6% | 69%
4 | CCCCCCCCn1cc(C2=C(c3coc4ccc(OC)cc34)C(=O)NC2=O)c2ccccc21 | 106% | 121% | 89.5% | 102% | 105% | 97.2% | 97.2% | 95.7% | 94.7% | 96.1% | 97.4% | 99.3% | 84.8% | 108% | 97.2% | 107% | 99.2% | 96.2% | 61.2% | 101%
5 | Cc1cnc(Nc2ccc(N3CCN(C)CC3)cc2)nc1Nc1ccc(Cl)c(NS(=O)(=O)C(C)(C)C)c1 | 13.4% | 7.56% (active) | 19.3% | 4.33% (active) | -78.2% (active) | 15.7% | 26.1% | -36.4% (active) | 5.3% (active) | 8.84% (active) | 4.29% (active) | -31.1% (active) | -36.8% (active) | 53.1% | 24.2% | 39.4% | -8.43% (active) | 16.1% | -84.4% (active) | 35.2%
6 | N#C/C(=C\c1ccc2c(c1)OCO2)n1nnc2ccccc21 | -38% (active) | 14.2% | 25.8% | -31.9% (active) | -44.8% (active) | 22.9% | -5.56% (active) | -61.4% (active) | 64.4% | 2.76% (active) | 9% (active) | 11.5% | -49.7% (active) | 19.8% | 13% | 12.5% | 20.4% | 20% | -11% (active) | 25.8%
7 | C=C1C(=O)O[C@H]2[C@H]1CC/C(COC(=O)/C=C/C(=O)NCc1ccc(Cn3c(=O)sn(-c4ccccc4)c3=O)cc1)=C\CC[C@@]1(C)O[C@@H]21 | 8.63% (active) | -0.361% (active) | -57.8% (active) | -39.9% (active) | -86.6% (active) | -6.21% (active) | 100% | -39.1% (active) | -11.4% (active) | -36% (active) | 32.9% | -46.6% (active) | 70.7% | 61.8% | 20.7% | 57.1% | -27.8% (active) | -80.8% (active) | -85.2% (active) | -40.1% (active)
8 | CCN(CC)c1ccc(Nc2ccc(CC(=O)c3ccccc3)cc2)cc1 | 98.1% | 82.3% | 106% | 75.7% | 89.2% | 87% | 97.8% | 89.4% | 93.7% | 87.6% | 88.7% | 75.8% | 91.1% | 80.8% | 56.2% | 39.9% | 79.9% | 78.5% | 91.3% | 98.5%
9 | CCn1c(Sc2nnc(NC(C)=O)s2)nc2c1c(=O)n(C)c(=O)n2C | 99.2% | 95.6% | 99.1% | 96% | 91.2% | 90.8% | 98% | 92.5% | 103% | 91.4% | 97.5% | 104% | 90% | 96.8% | 106% | 91.9% | 98.6% | 93.3% | 90% | 101%
10 | CCCN1CCN(c2ccc3nc(-c4ccc5nc(-c6cc(OC)c(OC)c(OC)c6)[nH]c5c4)[nH]c3c2)CC1 | 109% | 59.5% | 7.58% (active) | 98.4% | 15.6% | 75.6% | 65.9% | 59.6% | 71.7% | 63.9% | 99.5% | 58% | 43.6% | 69.8% | 66.3% | 70.7% | 41.3% | 35.8% | 67.3% | 57.8%
11 | O=C(Oc1ccc([N+](=O)[O-])cc1)c1ccc(CBr)cc1 | 107% | 86.7% | 97.9% | 84.8% | 114% | 100% | 103% | 97% | 92.6% | 105% | 76.9% | 92.3% | 89.2% | 91.5% | 82.4% | 87% | 95.2% | 82.2% | 67.2% | 104%
12 | O=c1ccn(C2OC(F)(CO)C(O)C2F)c(=O)[nH]1 (stereo not given) | 110% | 112% | 110% | 114% | 141% | 100% | 98.3% | 100% | 95.1% | 95.3% | 103% | 94.5% | 95.9% | 105% | 94.8% | 93.1% | 108% | 103% | 97.3% | 109%
13 | CCOc1cc(C2C(Cl)C(=O)N2n2cnnc2)ccc1O (stereo not given) | 110% | 104% | 99.5% | 106% | 93.4% | 92.4% | 105% | 101% | 88.9% | 95.4% | 103% | 96.9% | 72.5% | 102% | 98.5% | 91.1% | 106% | 95.5% | 101% | 105%
14 | O=C1C2=C(CCN(Cc3ccccc3)C2)N2CCN=C2N1Cc1ccc(F)cc1F | 32.6% | 33.1% | 41.5% | 20.4% | 55% | 40.2% | 5.35% (active) | 40.1% | 13.6% | 35.9% | 20.4% | 34% | 46.7% | 30.1% | 21.3% | 21.3% | 27.5% | 44.5% | 39.3% | 57.9%

Reference: PubChem BioAssay (NCI)
